Screening results (PubChem BioAssay)
Only some compounds are listed: those with a hit (about 1.5% of all), similar ones and a draw of the others.
NALP1 yeast inh: NALP1 inflammasome inhibitors in reconstituted yeast, colorimetric, S. cerevisiae, triplicate retest; S. cerevisiae NALP1/ASC/caspase-1 growth, X-gal OD620, 72 h; inhibition, % at 10 µM; 280,000 compounds, 0.61% hits; in the data active = inhibition mostly above about 24%, no sharp cut-off; inactive = mostly below about 32%
PolyA inhibitor: polyadenylation inhibitors in yeast reporter cells, primary screen, luminescence, S. cerevisiae; S. cerevisiae SKY197-pL101 polyadenylation reporter, beta-gal luminescence; efflux-impaired pdr1/pdr3 knockout yeast; score 100 = 6 SD above DMSO; activity score, % at 12 µM; 300,000 compounds, 0.02% hits;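 active = lowest replicate activity score at least 50, where 100 means six control SD above control mean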;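 also: yeast exposed to compound for 9 h at 30 °C; higher score means more reporter readthrough which indicates perturbed polyadenylation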
JMJD2C inh: inhibitors of GASC-1 histone demethylase, primary screen, biochemical, fluorescence, DELFIA europium. inhibition, % at 2.35 µM. GST-JMJD2C(1-420) H3K9me3 demethylation. 330,000 compounds, 0.069% hits;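 active = more than half of a compound's replicate wells show inhibition beyond 50%, single wells judged on their own value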;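 also: signal counts dimethyl H3K9 product captured on neutravidin plate; 0% = median of DMSO wells and 100% = 0.3 times that DMSO median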
Efflux pump inh: inhibitors of Candida efflux pumps in yeast, primary screen, S. cerevisiae, Nile Red, multiplex. AID 485275, 2010. S. cerevisiae Candida pump triplex. inhibition, % at 10 µM. 330,000 compounds, 0.44% hits;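 active = plate passing quality check with inhibition over a set limit, or well fluorescence over plate mean plus 4 SD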;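 also: Nile Red retained in pooled yeast measured as flow cytometry median fluorescence; 0% = buffer negative control and 100% = Enniatin B positive control; higher means more Nile Red kept so more efflux inhibition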
HDAC3 inhib: HDAC3 deacetylase inhibitors, primary screen, biochemical, fluorescence, cell-free homogeneous; Histone deacetylase 3 (Homo sapiens), O15379; recombinant HDAC3, fluorogenic peptide/trypsin coupled; inhibition, % at 8.3 µM; 320,000 compounds, 0.15% hits; AID 2718, 2010; in the data active = inhibition above about 26%, passing the limit was not always enough
Target sequence (O15379 whole entry, looked up): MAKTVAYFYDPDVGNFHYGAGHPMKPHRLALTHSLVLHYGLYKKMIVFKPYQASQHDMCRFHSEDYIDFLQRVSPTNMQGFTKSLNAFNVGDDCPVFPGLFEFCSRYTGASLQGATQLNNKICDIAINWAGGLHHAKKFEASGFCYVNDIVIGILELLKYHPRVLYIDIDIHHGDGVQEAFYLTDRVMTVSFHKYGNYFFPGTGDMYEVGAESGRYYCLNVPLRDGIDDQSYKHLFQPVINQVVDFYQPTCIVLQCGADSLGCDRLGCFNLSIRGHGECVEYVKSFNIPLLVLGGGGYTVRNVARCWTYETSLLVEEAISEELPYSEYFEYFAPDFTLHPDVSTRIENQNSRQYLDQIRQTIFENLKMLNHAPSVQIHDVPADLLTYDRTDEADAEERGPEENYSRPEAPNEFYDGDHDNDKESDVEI
NLRP3 yeast inh: NALP3 inflammasome inhibitors in reconstituted yeast, primary screen, luminescence, uHTS. Yeast reconstituted NLRP3/ASC/caspase-1, beta-gal luminescence, 24 h. inhibition, % at 10 µM. 330,000 compounds, 0.39% hits. AID 2825, 2010;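 active = inhibition of 50% or more; inactive = inhibition below 50%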;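 also: plate controls were induced DMSO wells for no effect and uninduced yeast grown without galactose for full effect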
NALP3 confirm: NALP3 inhibitors retested in yeast, confirmation, luminescence, single concentration | AID 435006, 2010 | yeast expressing human NALP3 | shares compounds with NLRP3 yeast inh | inhibition, % at 10 µM | 1,300 compounds, 81% hits; in the data active = inhibition above about 48%
Casp1-ASC yeast: CASP1-PYCARD signaling inhibition in yeast, confirmatory test, counterassay for NLRP3 inhibitor program, one-dose. shares compounds with NLRP3 yeast inh. yeast expressing Caspase-1-ASC, luminescence counter screen. inhibition, % at 10 µM. 1,000 compounds, 66% hits. AID 488784, 2010
NALP3 yeast rt: NALP3 inhibitors in yeast, repeat test, confirmation, luminescence, single concentration, retest | shares compounds with NLRP3 yeast inh | yeast expressing human NALP3, luminescence read-out | inhibition, % at 10 µM | 1,000 compounds, 53% hits | AID 488794, 2010
Numbers without * were called inactive; ? = inconclusive; . = no result given. Rule as the data show it, unless noted: active = inhibition above about 50%; inactive = the rest.

SMILES	NALP1 yeast inh	PolyA inhibitor	JMJD2C inh	Efflux pump inh	HDAC3 inhib	NLRP3 yeast inh	NALP3 confirm	Casp1-ASC yeast	NALP3 yeast rt
C[C@@H](C[C@@H](O)[C@H](O)C(C)(C)O)[C@@H]1CC[C@]2(C)C3=CC[C@H]4C(C)(C)C(=O)CC[C@]4(C)[C@H]3CC[C@@]12C	44*	-1	-19	0	7	62*	76*	.	.
CCCNC(=S)N1CCC(NC(=O)Nc2ccc(C)cc2)CC1	6	-7	9	0	-4	10	.	.	.
Clc1ccc2nc(CSc3nc4ccccc4o3)cn2c1	7	-1	-4	0	0	57*	73*	69*	60*
CCc1c(O)nc(SCC(=O)Nc2ccccc2)n(-c2ccccc2)c1=O	7	14	-6	0	-1	10	.	.	.
O=C(Nc1ccccc1)Nc1cc(Cl)cc(Cl)c1	5	-12	3	0	2	56*	77*	68*	78*
O=C(NCc1cc2ccccc2[nH]1)C1CCC(=O)N(CCCN2CCCC2=O)C1 (centres undefined)	5	-4	3	0	2	5	.	.	.
COc1cc2c3nc4n(c(=O)c3n(CC(=O)NCC3CCCO3)c2cc1OC)CCS4 (centres undefined)	15	16	-1	0	-12	17	.	.	.
OC(c1ccc(Cl)cc1)c1nccc2ccccc12 (centres undefined)	12	17	-6	0	2	58*	67*	65*	47
COc1ccc(OC)c(C(C[N+](=O)[O-])c2c(C)cc3ccccn23)c1 (centres undefined)	27	-6	9	0	4	64*	44	67*	37
O=C(/C=C/c1ccccc1Br)c1ccc2c(c1)OCO2	-2	5	-13	1	-5	62*	60*	20	29
Cc1nnc(NC(=O)C2CCCO2)s1 (centres undefined)	8	3	-6	0	-3	15	.	.	.
O=C(COc1ccc(Cl)cc1[N+](=O)[O-])NC1CCCCC1	6	-7	2	0	0	53*	48	58*	47
Cc1csc2nc(O)c(C(=O)NCCC3=CCCCC3)c(=O)n12	.	?	?	0	-9	56*	75*	29	55*
O=C(Cn1nnc(-c2cccs2)n1)Nc1ccccc1C(F)(F)F	0	11	1	0	-7	6	.	.	.
CC(=O)Nc1cccc(-c2nc3ccccc3s2)c1	4	.	-4	0	-5	54*	46	.	.
Cn1c(=O)c(C(=O)N2CCc3ccccc32)cc2cccnc21	.	?	1	0	0	5	.	.	.
C=Cc1ncc(OC)c2c1[nH]c1ccccc12	.	-2	.	0	2	60*	74*	81*	64*
COCCNC(=O)c1cc2nc3c(c(C(F)(F)F)n2n1)CCc1ccccc1-3	30*	-2	-8	0	-8	-12	.	.	.
CCc1ccccc1NC(=O)c1cnn(-c2ccccc2)c1C	22	-11	1	0	-2	52*	74*	61*	56*
Cn1c(SCc2nc(-c3ccc(Br)cc3)no2)nnc1-c1ccco1	-1	-11	5	0	0	58*	71*	61*	49
Cn1c(Cl)c(C(=O)Nc2ccccc2)c2ccccc21	0	.	.	0	1	60*	82*	56*	51*
CCC/C(O)=C1\C(=O)CCCC1=NCCc1c(C)[nH]c2ccc(C)cc12	.	5	-1	0	.	-20	.	.	.
CCn1cc(CNCc2cn(C)nc2-c2ccc(C3CCCCC3)cc2)cn1	3	-13	-2	.	.	.	.	.	.
Clc1ccc2c(c1)C(N1CCNCC1)Cc1ccccc1S2 (centres undefined)	8	39	-20	0	7	24	.	.	.
O=S(=O)(c1ccc(Cl)cc1)N1CCN(c2ncnc3sccc23)CC1	.	.	0	0	2	50*	52*	44	37
SMILES	NALP1 yeast inh	PolyA inhibitor	JMJD2C inh	Efflux pump inh	HDAC3 inhib	NLRP3 yeast inh	NALP3 confirm	Casp1-ASC yeast	NALP3 yeast rt
CC[C@H](C)Cc1cn([C@@H](CCCCNC(=O)OC(C)(C)C)C(=O)NCCCCCCCCCCC(=O)N2CCN(C(=O)OC(C)(C)C)CC2)nn1	.	.	-40	0	-3	13	.	.	.
Cc1cc(C)cc(OCC(=O)NCCc2nc3ccccc3[nH]2)c1	4	7	-10	0	0	-1	.	.	.
NC(=O)CC(NC(=O)Cc1ccc(Br)cc1)c1ccc(N2CCC(Cc3ccccc3)CC2)c([N+](=O)[O-])c1 (centres undefined)	.	-10	-3	0	-31	51*	80*	18	4
O=C(O)CNS(=O)(=O)c1ccc(C2CCCCC2)cc1	12	3	-7	0	-1	1	.	.	.
C[C@@]12CCC3[C@@](CCC4[C@@]3(C)CCC[C@@]4(C)C(=O)NCc3ccccc3)(CC1=O)C2 (some centres undefined)	.	.	2	0	5	52*	54*	47	45
C/C(=N\NC(=O)c1ccccc1Cl)c1ccccn1	18	16	-4	0	1	17	.	.	.
C/C(=N/Nc1ncc(Br)cn1)c1ccc(Br)cc1	14	-27	-4	0	-2	55*	70*	61*	52*
Cn1c(=O)c2c(nc3n2CC(O)CN3c2ccc(O)cc2)n(C)c1=O (centres undefined)	20	-18	-18	0	2	12	.	.	.
CNS(=O)(=O)c1cccc(C(=O)OCC(=O)Nc2ccc3ccccc3c2)c1	.	.	9	0	0	-6	.	.	.
O=C1c2ccsc2SCCN1Cc1ccc(Cl)cc1Cl	12	-18	-1	0	.	65*	65*	77*	66*
Nc1cc(C(=O)OCC(=O)NCCNC(=O)COC(=O)c2ccc(Cl)c(N)c2)ccc1Cl	10	-8	-2	0	7	13	.	.	.
C/C=C/c1ccc(OCC(=O)NCc2ccccc2OC)c(OC)c1	-4	-19	-2	0	2	50*	25	.	.
O=C(Cn1nnc2ccccc21)NNC(=O)c1ccccc1	3	-1	7	0	-5	14	.	.	.
COc1ccc(S(=O)(=O)Nc2ccccc2C(=O)N2CCOCC2)cc1Cl	9	1	-7	0	-12	12	.	.	.
O=C(CCl)Oc1ccc2occ(C(=O)c3cccs3)c2c1	-3	-7	20	0	4	73*	86*	.	.
